Test results reported in PubChem BioAssay AID2238 (Southern Research Specialized Biocontainment Screening …, 2010).
Active and inactive are the calls of the source. No rule for the calls is given here.

Assay: antiviral protection of cells from WNV – synthesized analogs, SAR follow-up (AID 2238)
Details: max CPE inhibition: measured here: maximum CPE inhibition observed, at 40 µM, stronger effect = higher value unless noted

Row | Structure (SMILES) | max CPE inhibition | outcome
1 | Oc1ccccc1C(Nc1nccs1)c1ccc2cccnc2c1O (stereo unspecified) | 8.25% [measured here: maximum CPE inhibition observed, at 5 µM, stronger effect = higher value] | inactive
2 | CCN(CC)CCCNC(=S)N1CCN(c2nc(-c3ccc(F)cc3)cs2)CC1 | 29.4% [measured here: maximum CPE inhibition observed, at 20 µM, stronger effect = higher value] | inactive
3 | O=C(Nc1nc(-c2ccc(Cl)cc2)cs1)c1ccc(I)cc1 | 0.78% | inactive
4 | COc1ccc(-c2csc(NC(=O)c3ccccc3Cl)n2)cc1 | 1.74% | inactive
5 | COc1cccc(NC(=O)CSc2nc3ccccc3c(=O)n2-c2ccc(F)cc2)c1 | 1.33% | inactive
6 | O=C(Nc1nc(-c2ccc(Cl)cc2)cs1)c1cccc(Cl)c1 | 0.85% | inactive
7 | COc1ccc(-c2csc(NC(=O)c3ccccc3F)n2)cc1 | 1.03% | inactive
8 | O=C(Nc1nc(-c2ccc(Cl)cc2)cs1)c1ccc(Cl)cc1 | 0.79% | inactive
9 | COc1ccc(-c2csc(NC(=O)c3ccc(Cl)cc3)n2)cc1 | 6.01% | inactive
10 | O=C(CSc1nc2ccccc2c(=O)n1-c1ccc(F)cc1)Nc1ccc2c(c1)OCCO2 | 2.5% | inactive
11 | CCCCN(C(=O)c1ccccc1Cl)c1nc(-c2ccc(OC)cc2)cs1 | 1.9% | inactive
12 | Cc1ccc2nc3n(c(=O)c2c1)CCC3 | 2.12% | inactive
13 | COc1ccc(-c2csc(N(C)C(=O)c3ccccc3Cl)n2)cc1 | 1.16% [measured here: maximum CPE inhibition observed, at 5 µM, stronger effect = higher value] | inactive
14 | O=c1c2cc(Br)ccc2nc2n1CC/C2=C/c1ccccc1 | 1.37% | inactive
15 | COc1cccc(C(NC(=O)c2ccccc2)c2ccc3cccnc3c2O)c1 (stereo unspecified) | 5.83% [measured here: maximum CPE inhibition observed, at 5 µM, stronger effect = higher value] | inactive
16 | O=c1c2cc([N+](=O)[O-])ccc2nc2n1CCC2 | 0.23% [measured here: maximum CPE inhibition observed, at 1.25 µM, stronger effect = higher value] | inactive
17 | CC1CC(C)CN(C(=O)CSc2nc3ccccc3c(=O)n2-c2ccc(F)cc2)C1 (stereo unspecified) | 2.88% | inactive

Row | Structure (SMILES) | max CPE inhibition | outcome
18 | O=c1c2cc(I)ccc2nc2n1CCC2 | 0.68% | inactive
19 | CCCN(C(=O)c1ccccc1Cl)c1nc(-c2ccc(OC)cc2)cs1 | 0.77% | inactive
20 | Cc1cccc2c1-c1sc(C(=O)NCCCN3CCCC(C)C3)cc1CO2 (stereo unspecified) | 12.1% [measured here: maximum CPE inhibition observed, at 10 µM, stronger effect = higher value] | inactive
21 | O=c1c2cc(Cl)cc(Cl)c2nc2n1CCC2 | 1.72% | inactive
22 | CCOC(=O)C1(Cc2ccccc2C(F)(F)F)CCN(C2CCN(C(C)=O)CC2)CC1 | 1.58% [measured here: maximum CPE inhibition observed, at 20 µM, stronger effect = higher value] | inactive
23 | COc1cccc(-n2c(SCC(=O)Nc3ccc4c(c3)CCC4)nc3ccccc3c2=O)c1 | 26.8% [measured here: maximum CPE inhibition observed, at 20 µM, stronger effect = higher value] | inactive
24 | O=c1c2c(F)cccc2nc2n1CCC2 | 1.51% | inactive
25 | c1ccc2c(c1)CN1CCCC1=N2 | 2.6% [measured here: maximum CPE inhibition observed, at 80 µM, stronger effect = higher value] | inactive
26 | COc1ccc(-c2csc(N(C(=O)c3ccccc3Cl)C(C)C)n2)cc1 | 1.92% | inactive
27 | COc1ccc(NC(=O)CSc2nc3ccccc3c(=O)n2-c2ccc(F)cc2)cc1 | 2.96% | inactive
28 | COc1ccc(-c2csc(N(CCCN(C)C)C(=O)c3ccccc3F)n2)cc1 | 3.61% [measured here: maximum CPE inhibition observed, at 80 µM, stronger effect = higher value] | inactive
29 | CC(=O)Nc1ccc2nc3n(c(=O)c2c1)CCC3 | 2.33% | inactive
30 | COc1ccc(-c2csc(N(CCCBr)C(=O)c3ccccc3Cl)n2)cc1 | 1.23% | inactive
31 | Cc1cccc2nc3n(c(=O)c12)CCC3 | 1.92% | inactive
32 | COc1ccccc1NC(=O)CSc1nc2ccccc2c(=O)n1-c1ccc(F)cc1 | 0.86% [measured here: maximum CPE inhibition observed, at 20 µM, stronger effect = higher value] | inactive
33 | O=C(CSc1nc2ccccc2c(=O)n1-c1ccc(F)cc1)Nc1cccc2ccccc12 | 2.57% | inactive
